From PubChem BioAssay
A selection: hits, their analogues and other compounds. The true share with any hit is near 17%.
HT1080-NT tox: kills 2HG-producing HT-1080-NT fibrosarcoma cells | HT-1080-NT fibrosarcoma viability, CellTiter-Glo ATP luminescence, 48 h | Potency, µM (top dose mostly 46.1 µM), usual class: cytotoxic | 360,000 tested, 1.6% active | AID 686970;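 further: NT is the 2HG producing partner of a matched IDH1 knockdown line; nearly all actives have a fitted effect of over 55% in size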
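Viability of the 2HG-overproducing fibrosarcoma line after 48 hours of compound exposure at 37 degrees C was determined by luminescence with CellTiter-Glo, and concentration-effect curves were then fitted and categorized.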
DT40 TDP1 no CPT: qHTS for Inhibitors of human tyrosyl-DNA phosphodiesterase 1 (TDP1): qHTS in cells in absence of CPT; 420,000 tested, 15% active; Potency, µM (highest dose often 46.2 µM), hits mostly inhibitors; DT40 Tdp1-/- hTDP1 cells, no CPT, ATP luminescence, 48 h; further: nearly all actives have a fitted effect of over 55% in size
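Growth of hTDP1-complemented DT40 Tdp1-knockout cells is measured by ATP luminescence after at least 48 hr compound exposure at 37 °C, with DMSO substituting for the 20 nM CPT used in the parallel screen.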
HepG2 viability: kills HepG2 cells in TGF-b inhibitor counter-screen; HepG2 CAGA-GFP viability, ATP luminescence, 18 h; Potency, µM (doses to about 46.1 µM), actives largely listed as cytotoxic; 410,000 tested, 0.76% active; AID 588856
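HepG2 CAGA-GFP cells (1000/well, DMEM with 1% FBS) received compound, then TGF-beta at 500 pg/mL final, and were incubated 18 hours at 37 degrees C. Viability was read by CellTiter-Glo luminescence. Media-only wells were set as complete cell-killing and DMSO as no toxicity.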
TGFb inhibitor: blocks TGF-b signaling. HepG2 CAGA-GFP TGF-b/SMAD3 reporter, GFP fluorescence, 18 h; TGF-beta stimulated, 500 pg/mL final. Potency, µM (top dose mostly 46.1 µM), actives largely listed as inhibitors. 410,000 tested, 1.2% active. AID 588855; further: nearly all actives have a fitted effect of over 65% in size
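First, reporter cells (HEPG2 CAGA-GFP) rested 2 h at 37 degrees C. Next, compounds were pinned in and TGF-beta added to 500 pg/mL final. After 18 h, GFP was imaged per cell and summed per well.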
HT1080 IDH1KD tx: HT-1080 IDH1 knockdown cell toxicity (counter line). HT-1080 IDH1 knockdown viability, ATP luminescence, 48 h. Potency, µM (series often up to 46.1 µM), usual class: cytotoxic. 360,000 tested, 2% active
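CellTiter-Glo luminescence after 48 h compound exposure at 37 degrees C of IDH1-knockdown HT-1080 cells in 5% FBS RPMI. %Activity scaled between DMSO wells and cell-free media wells, with curves fitted and assigned curve classes.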
TDP1 cell CPT: growth inhibition of DT40 Tdp1-/-;hTDP1 cells with camptothecin (screen for TDP1 inhibitors). chicken DT40 Tdp1-/-;hTDP1 cells + 20 nM CPT, ATP luminescence, 48 h. 420,000 tested, 12% active. Potency, µM (titrated, usually from 46.2 µM), usual class: inhibitors. AID 686979; further: nearly all actives have a fitted effect of over 55% in size
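Chicken DT40 Tdp1-/- cells complemented with human TDP1, 400 cells/well, exposed to compounds plus 20 nM camptothecin for at least 48 h at 37 C; viability read as ATP content by CellTiter-Glo luminescence.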
Large screens that a line does not name were inactive. The call rests on the fitted dose curve; in most records, active means well fitted curve in the direction sought with a large enough effect; inconclusive means small, poorly fitted or top-dose-only effect, or another doubt; inactive means no such curve, though single readings can be large; an effect the other way counts as inactive or inconclusive.

Cc1cccc(NC(=O)CCN2CCN(c3ccccc3F)CC2)c1	DT40 TDP1 no CPT inconclusive (no result: HT1080-NT tox, HT1080 IDH1KD tx)
Clc1ccc(CN2C3=NCCN3c3ccccc32)cc1Cl	HT1080-NT tox inconclusive, DT40 TDP1 no CPT 16µM, HT1080 IDH1KD tx inconclusive, TDP1 cell CPT inconclusive
Cc1ccc(-c2csc3ncn(-n4c(C)ccc4C)c(=O)c23)o1	DT40 TDP1 no CPT 18µM, TDP1 cell CPT 23µM
CCCCn1c(N)c(N(CCOC)C(=O)COC(=O)COc2cccc(C(C)=O)c2)c(=O)[nH]c1=O	none
Cc1cccc(-n2c(=S)[nH]c3sc4c(c3c2=O)CCc2ccccc2-4)c1	DT40 TDP1 no CPT 6.5µM, TDP1 cell CPT 9.2µM
COc1cc(/C=C/C(=O)O)cc(S(=O)(=O)NCCO)c1OC	none
C(=N\Nc1nc(Nc2ccccc2)nc(N2CCOCC2)n1)/c1c[nH]c2ccccc12	HT1080-NT tox inconclusive, DT40 TDP1 no CPT 8.2µM, HT1080 IDH1KD tx inconclusive, TDP1 cell CPT 12µM
Cc1ccc(-c2csc3nc[nH]c(=S)c23)cc1	HT1080-NT tox inconclusive, DT40 TDP1 no CPT 5.2µM, HT1080 IDH1KD tx inconclusive, TDP1 cell CPT 3.3µM
COCCNC(=O)c1ccc2c(Cl)c3c(nc2c1)CCC3	none
COCCNC(=O)[C@H](C)[C@H]1C[C@]1(C)[C@H](NC(=O)OCc1ccccc1)c1ccccc1	DT40 TDP1 no CPT inconclusive, TDP1 cell CPT inconclusive
COc1ccc(C)cc1Nc1n[n+](-c2ccccc2)c(-c2c(Cl)cccc2Cl)s1	HT1080-NT tox inconclusive, DT40 TDP1 no CPT 13µM, HepG2 viability 13µM, TGFb inhibitor inconclusive, HT1080 IDH1KD tx inconclusive, TDP1 cell CPT 21µM
Cc1ccccc1Nc1cc(C(=O)NC2CCC(C)CC2)c2ccccc2n1 (stereo not drawn)	DT40 TDP1 no CPT 12µM, TDP1 cell CPT 16µM (no result: HT1080-NT tox, HT1080 IDH1KD tx)
O=C(CSc1nnc(-c2ccc(Cl)cc2)n1Cc1ccco1)c1cccs1	HT1080-NT tox inconclusive, DT40 TDP1 no CPT 21µM, TDP1 cell CPT inconclusive
CC(=O)c1cccc(-c2csc3ncnc(Sc4nnnn4C)c23)c1	TGFb inhibitor 6.3µM (no result: HT1080-NT tox, DT40 TDP1 no CPT, HT1080 IDH1KD tx, TDP1 cell CPT)
O=C(CSc1nnc2c(n1)[nH]c1ccc(F)cc12)NCc1ccc(F)cc1	none
COC(=O)c1ccccc1NC(=O)Cn1ncc2c(C)n(Cc3ccc(F)cc3)c(C)c2c1=O	DT40 TDP1 no CPT inconclusive, TGFb inhibitor inconclusive, TDP1 cell CPT 21µM (no result: HT1080-NT tox, HT1080 IDH1KD tx)
CCOc1cc(/C=N/Nc2nc(Nc3ccccc3)nc(N3CCCCC3)n2)ccc1OCC(=O)O	none
CC(=O)N1c2ccc(S(=O)(=O)N3CCCC(C(=O)N4CCCC(C)C4)C3)cc2CC1C (stereo not drawn)	DT40 TDP1 no CPT inconclusive, TDP1 cell CPT 23.1µM
CCOC(=O)C1=C(c2ccccc2)N=c2s/c(=C\c3ccco3)c(=O)n2C1c1cccs1 (stereo not drawn)	DT40 TDP1 no CPT inconclusive, TDP1 cell CPT inconclusive
COc1cccc(C2=C(C(C)=O)Sc3nnc(C4CCCCC4)n3N2C(C)=O)c1	DT40 TDP1 no CPT 12µM, TGFb inhibitor inconclusive, TDP1 cell CPT 7.3µM (no result: HT1080-NT tox, HT1080 IDH1KD tx)
COCCCNC1=C(Cl)C(=O)c2ccccc2C1=O	HT1080-NT tox inconclusive, DT40 TDP1 no CPT inconclusive, TGFb inhibitor inconclusive, TDP1 cell CPT inconclusive
CC1CCCN(CCOCCOc2ccc(Br)cc2Cl)C1 (stereo not drawn)	HT1080-NT tox inconclusive, DT40 TDP1 no CPT 18µM, HT1080 IDH1KD tx inconclusive, TDP1 cell CPT 18µM
CCCCCCCCNS(=O)(=O)CCNCCCC	DT40 TDP1 no CPT 16µM, TGFb inhibitor inconclusive, TDP1 cell CPT inconclusive
C=CCc1cccc(/C=N/NC(=O)CCCNc2ccc(C)cc2)c1O	HT1080-NT tox inconclusive, DT40 TDP1 no CPT 21µM, TGFb inhibitor inconclusive, HT1080 IDH1KD tx inconclusive
CC1(C(=O)NS(=O)(=O)C2CC2)CCCN(C(=O)c2ccccc2)C1 (stereo not drawn)	DT40 TDP1 no CPT 2.1µM, TDP1 cell CPT 5.2µM
CC(C)Oc1ccc(C2c3c(oc4ccccc4c3=O)C(=O)N2CCCN2CCOCC2)cc1 (stereo not drawn)	DT40 TDP1 no CPT inconclusive, TDP1 cell CPT 26µM
COc1cc(/C=C/C(=O)OCC(=O)NC2CCCCCCC2)ccc1O	none
CSc1nc(C(=O)N2CCc3c([nH]c4ccccc34)C2c2ccccn2)cs1 (stereo not drawn)	DT40 TDP1 no CPT inconclusive, HT1080 IDH1KD tx inconclusive
COc1ccc2nc3n(c(=O)c2c1)-c1cc2ccccc2cc1C(=O)NC3Cc1ccc(O)cc1 (stereo not drawn)	HT1080-NT tox 6.5µM, DT40 TDP1 no CPT 18µM, TGFb inhibitor inconclusive, HT1080 IDH1KD tx 3.3µM, TDP1 cell CPT inconclusive
C/C(=N\NC(=O)c1ccc(Br)cc1)C1C(=O)c2ccccc2C1=O	HT1080-NT tox 2.24µM, TGFb inhibitor inconclusive, HT1080 IDH1KD tx 1µM, TDP1 cell CPT inconclusive
COc1ccc(C2=NN(C(N)=S)C(c3ccco3)C2)cc1 (stereo not drawn)	TDP1 cell CPT inconclusive
COc1ccc(C(CNC(=O)c2ccc(NS(=O)(=O)c3ccc4c(c3)OCCO4)cc2)N(C)C)cc1 (stereo not drawn)	DT40 TDP1 no CPT inconclusive, TDP1 cell CPT inconclusive
COCCCn1c(C(=O)N2CCOCC2)cc2c(=O)n3ccccc3nc21	none
C=C(C)c1cccc(C(C)(C)NC(=O)NNC(=O)c2ccccc2O)c1	DT40 TDP1 no CPT inconclusive, HT1080 IDH1KD tx inconclusive
CCOc1ccccc1NC(=O)CSc1nc(=O)n(CCN2CCOCC2)c2c1CCCC2	none
O=C(O)CCC(=O)NNC(=O)c1ccc(Br)cc1	none
Brc1ccc(-n2cnc(-c3ccccc3)c2)cc1	DT40 TDP1 no CPT inconclusive, TDP1 cell CPT inconclusive
Cc1ccc2sc(N(CCCN(C)C)C(=O)c3nc4ccccc4s3)nc2c1C	HT1080-NT tox inconclusive, DT40 TDP1 no CPT 6.5µM, TGFb inhibitor inconclusive, HT1080 IDH1KD tx 21µM, TDP1 cell CPT 13µM
COc1cccc(C(=O)OCC(=O)c2ccc(Br)s2)c1OC	none
O=C(NCc1ccc2c(c1)OCO2)C1CCCCC1	none
